Screens as filed in PubChem BioAssay.
Only some compounds are listed: those with a hit (about 1.6% of all), similar ones and a draw of the others.
CASP6 VEID inh: caspase-6 (human) enzyme inhibition | inhibition, % at 12.5 µM | P55212 | 350,000 compounds, 0.53% hits | AID 686996 | purified caspase-6, Z-VEID-R110 cleavage fluorescence;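 active = mean inhibition across replicates at least about 35%, with every replicate also reaching that limit, limit read from the data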
SIRT5 block: sirtuin-5 (human) deacylase inhibition; Q9NXA8; Purified SirT5, succinyl-peptide AMC, trypsin-coupled fluorescence; inhibition, % at 15 µM; 330,000 compounds, 1.1% hits; AID 652115; in the data active = inhibition above about 15%
Target sequence (Q9NXA8 whole entry, looked up): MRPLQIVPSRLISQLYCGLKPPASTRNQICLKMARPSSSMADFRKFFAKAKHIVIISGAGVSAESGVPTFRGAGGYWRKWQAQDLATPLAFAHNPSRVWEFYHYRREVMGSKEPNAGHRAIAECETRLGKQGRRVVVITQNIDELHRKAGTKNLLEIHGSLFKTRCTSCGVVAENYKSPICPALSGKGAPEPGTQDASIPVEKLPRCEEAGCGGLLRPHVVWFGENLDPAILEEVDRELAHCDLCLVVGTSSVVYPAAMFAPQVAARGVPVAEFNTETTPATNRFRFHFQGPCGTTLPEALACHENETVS
UBC9 SUMO inh: blocks human SUMOylation mediated by UBC9; P63279; AID 2006; inhibition, % at 35 µM; 290,000 compounds, 0.36% hits; HTRF SUMOylation assay, SAE1/SAE2 + UBC9, in vitro; in the data active = inhibition above about 50%, passing the limit was not always enough
NSD2 HMT inh: inhibitors of human histone methyltransferase NSD2. O96028. NSD2 peptide methylation, AlphaScreen, 120 min. inhibition, % at 12.5 µM. 310,000 compounds, 0.54% hits; in the data active = inhibition above about 50%
A number is an active result; 0 = inactive; - = not tested or not shown; ! = a repeat was not active.

SMILES	CASP6 VEID inh	SIRT5 block	UBC9 SUMO inh	NSD2 HMT inh
COc1ccc(-c2ccc([C@H]3[C@H](CO)N4C(=O)CNC[C@@H]34)cc2)cc1	0	0	-	-
Cc1cccc(NC(=O)C2CC(=O)n3ncnc3N2)c1 (stereo unspecified)	0	79	0	0
COC(=O)c1ccc(CNC(=O)/C=C/[C@H]2O[C@@H](n3cc(C)c(=O)[nH]c3=O)C[C@@H]2O)cc1	0	21	-	-
Nc1ccc2nc(-c3ccc(-c4nc5ccc(N)cc5[nH]4)cc3)[nH]c2c1	0	0	62	0
NNC(=O)c1ccc(CN2C(=O)c3cccc4cccc2c34)cc1	0	0	0	0
Cc1ccc(-c2cnc3c(c2)C(=O)N([C@H](C)CO)C[C@H](C)[C@@H](CN(C)Cc2ccccc2F)O3)cc1	0	12.9!	-	-
COc1cccc(-c2ccc3n(c2=O)C[C@H]2[C@H](CO)[C@@H](C(=O)NCC4CC4)N(C)[C@@H]32)c1	-	0	-	-
O=[N+]([O-])c1cc([N+](=O)[O-])c(Oc2ccc(F)cc2F)cc1NN1CCCCC1	0	17	0	-
COC(=O)[C@]12CCCCC=C1N(Cc1ccc(Cl)cc1Cl)C(=O)[C@H](CC(=O)NCc1cccc(C(F)(F)F)c1)C2	0	20	-	-
Cc1ccc(S(=O)(=O)N2[C@@H](c3ccc(C(C)(C)C)cc3)C(C(=O)O)=CC[C@H]2c2ccc(C(C)C)cc2)cc1	0	28	-	-
Nc1ncnc2nc[nH]c12	0	44!	0	-
O=C(Nc1nccs1)c1ccc(Cl)cc1[N+](=O)[O-]	0	0	0	-
O=C(Nc1nnc(SCc2ccc(F)cc2)s1)c1cccnc1Cl	0	0	0	0
C[C@@H]1CN([C@H](C)CO)C(=O)c2cc(NS(C)(=O)=O)ccc2O[C@@H]1CN(C)Cc1ccc(C(=O)Nc2ccccc2N)cc1	0	-	-	-
O=C(COC(=O)c1c2c(nc3ccccc13)/C(=C\c1ccco1)CC2)NC1CCCC1	43.4	0	-	0
CO[C@H]1CN(C)C(=O)c2ccc(NC(=O)C3CCC3)cc2OC[C@@H](C)N(Cc2ccc(F)cc2)C[C@H]1C	0	0	-	-
O=C(NCc1nc2ccccc2[nH]1)C1=C[C@@H](c2ccc3c(c2)OCO3)C[C@@H](OCCCCO)O1	0	0	-	-
COCCNC(=O)C(c1ccc(F)cc1)N(Cc1ccco1)C(=O)CCC(=O)Nc1ccccn1 (stereo unspecified)	0	0	0	0
Cc1cccc(C)c1NC(=O)CNC(=O)Cc1c[nH]c2ccccc12	0	0	-	0
O=C(CCS(=O)(=O)c1ccc(Br)cc1)NCCC1=CCCCC1	66	0	0	0
Cc1ccc(-n2nc(-c3ccco3)cc2C(=O)O)cc1	55	0	0	0
COC(=O)[C@]12CCCCC=C1N(Cc1ccccc1)C(=O)[C@H](CC(=O)NCCCCc1ccccc1)C2	0	17	-	-
O=C(N/N=C/c1c[nH]c2ccccc12)c1cccs1	0	0	0	0
Cc1ccc(/C=C2\C(=O)ON=C2c2ccccc2)o1	0	15.1	0	0
CCc1ccc([C@@H]2CC=C(C(=O)O)[C@H](c3ccc(C(C)(C)C)cc3)N2S(=O)(=O)c2ccc(C)cc2)cc1	45	22	-	-
SMILES	CASP6 VEID inh	SIRT5 block	UBC9 SUMO inh	NSD2 HMT inh
C[C@H](CO)N1C[C@H](C)[C@@H](CN(C)Cc2ccc(C(=O)Nc3ccccc3N)cc2)Oc2ccc(NC(=O)Cc3cn(C)c4ccccc34)cc2CC1=O	0	0	-	-
Cc1ccc([C@@H]2CC=C(C(=O)O)[C@H](c3ccc(C(C)(C)C)cc3)N2S(=O)(=O)c2ccc(C)cc2)cc1	46	0	-	-
COc1ccc(CCN2CC(C(=O)NCCc3ccc(C)cc3)CC2=O)cc1OC (stereo unspecified)	48	0	0	0
C[C@H]1CN([C@@H](C)CO)C(=O)Cc2cc(NC(=O)Nc3ccc(C(F)(F)F)cc3)ccc2O[C@H]1CN(C)Cc1ccc(C(=O)Nc2ccccc2N)cc1	0	20	-	-
O=[N+]([O-])c1ccc2nc(-c3ccccc3[N+](=O)[O-])[nH]c2c1	38	0	0	0
COc1ccc(CN2CC3(CCN(C(=O)C4CC4)CC3)c3c(n(C)c4cc(OC)ccc34)[C@@H]2CO)cc1	0	0	-	-
CN=C(Nc1ccc(C(=O)OC)s1)c1ccccc1	0	32	0	0
COc1ccccc1CNS(=O)(=O)c1cccs1	0	89	0	0
CN(Cc1ccccc1)C(=O)c1ccc(NC(=O)Cc2cccc(NC(=O)C3CCN(C(=O)C4CC4)CC3)c2)cc1	0	-	-	-
CCOC(=O)c1cc(C(C)C)sc1NC(=O)COC(=O)CCS(=O)(=O)c1ccccc1	0	34	0	0
